The panel holds about 83,000 compounds, 20% with a hit somewhere; the sample as a whole holds those more often.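 Interpretation: 100, growth as untreated; towards 0, rising growth inhibition; 0, no net growth; 0 to -100, cell death. Compounds scoring below 10 were considered active.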 Unmarked numbers belong to inactive results. Active and inactive are the calls of the source.

Among the test systems are SK-MEL-2 melanoma; EKVX NSCLC; SN12C renal; UO-31 renal; TK-10 renal; ACHN renal; CAKI-1 renal; A498 renal; CCRF-CEM leukemia; MOLT-4 leukemia; SR leukemia; RPMI-8226 leukemia; OVCAR-5 ovarian; OVCAR-4 ovarian; SK-OV-3 ovarian; IGROV1 ovarian; OVCAR-3 ovarian; HS 578T breast; NCI/ADR-RES ovarian; OVCAR-8 ovarian.
Common to all, as to test: NCI-60 one-dose screen, 48 h (100 = growth as untreated, 0 = no growth, -100 = all killed)
Holding throughout (settings): 10 µM unless noted

Regarding `C=C1C(=O)O[C@H]2[C@H]1CC/C(COC(=O)NCCOCCOCC(=O)Nc1ccc(OC)c(C(N)=O)c1O)=C\CC[C@@]1(C)O[C@@H]21`, the growth in the experiment with SK-MEL-2 melanoma was 72.5%; in the experiment on EKVX NSCLC, 84.1%; in the experiment with SN12C renal it was 66%; in the experiment with UO-31 renal it was 74.9%; with TK-10 renal, 45.5%; in the experiment with ACHN renal it was 40.8%. In addition, the growth was 82% in the experiment with CAKI-1 renal; 92.5% with A498 renal; -4.37% (active) in the experiment on CCRF-CEM leukemia; 17% in the experiment on MOLT-4 leukemia; 7.91% (active) with SR leukemia; 16% with RPMI-8226 leukemia. The growth is 90.9% in the experiment with OVCAR-5 ovarian; 71% in the experiment with OVCAR-4 ovarian; 109% in the experiment with SK-OV-3 ovarian; 24.7% in the experiment with IGROV1 ovarian; 45.8% in the experiment on OVCAR-3 ovarian; 90.1% in the experiment on HS 578T breast. In addition, in the experiment on NCI/ADR-RES ovarian, the growth is 94.6%.

Turning to `CC(C)c1cc(C(C)C)c(S(=O)(=O)Oc2ccc(NC(=O)c3ccc(Cl)cc3)cc2)c(C(C)C)c1`, the growth in the experiment with SK-MEL-2 melanoma was 31.3%; in the experiment with EKVX NSCLC, 19.4%; with SN12C renal, 21.4%; in the experiment with UO-31 renal, 29.9%; in the experiment on TK-10 renal, 42.5%; in the experiment on ACHN renal it was 15.4%. Also, the growth in the experiment with CAKI-1 renal is 21.6%; in the experiment on A498 renal, 17.7%; with CCRF-CEM leukemia, 25.2%; with MOLT-4 leukemia it was 17.6%; in the experiment with SR leukemia it was 25.9%; in the experiment with RPMI-8226 leukemia it was 16.4%. Further, the growth in the experiment on OVCAR-5 ovarian is 86.4%; in the experiment on OVCAR-4 ovarian, 39.6%; in the experiment with SK-OV-3 ovarian, 78.2%; in the experiment with IGROV1 ovarian it was 47.1%; with OVCAR-3 ovarian, 31.6%; with HS 578T breast it was 39.5%. For the same compound, the growth with NCI/ADR-RES ovarian is 35.6%.

With `CC(=O)CC[C@H]1C(=O)N[C@@H](C(C)C)C(=O)N[C@@H](Cc2cc(O)cc(F)c2)C(=O)N2CCC[C@H](N2)C(=O)O[C@H](/C(C)=C/C=C/C(=O)OC(C)(C)C)C/C=C/C=C/[C@H](O)[C@H](C)[C@H]1O`, the growth with SK-MEL-2 melanoma was 62.3%; with EKVX NSCLC, 71.3%; in the experiment with SN12C renal, 53.7%; in the experiment with UO-31 renal, 56.2%; in the experiment with TK-10 renal, 62.6%; in the experiment with ACHN renal, 62.6%. Moreover, the growth is 57.4% in the experiment with CAKI-1 renal; 82.3% in the experiment with A498 renal; 46.3% in the experiment with CCRF-CEM leukemia; 49.5% with MOLT-4 leukemia; 16.7% in the experiment with SR leukemia; 37.1% in the experiment with RPMI-8226 leukemia. The growth was 88.6% in the experiment on OVCAR-5 ovarian; 56.6% with OVCAR-4 ovarian; 48.8% with SK-OV-3 ovarian; 43.8% in the experiment with IGROV1 ovarian; 54.2% in the experiment on OVCAR-3 ovarian; 55.9% with HS 578T breast. For the same compound, the growth in the experiment with NCI/ADR-RES ovarian was 77.7%.

`Cc1cc(=O)[nH]c(=O)n1Cc1cn(-c2c3ccccc3nc3ccccc23)nn1`: the growth in the experiment on SK-MEL-2 melanoma is 107%; in the experiment on EKVX NSCLC, 103%; in the experiment on SN12C renal, 88.7%; in the experiment with UO-31 renal it was 82.6%; in the experiment on TK-10 renal, 96.1%; with ACHN renal, 87.4%. The growth is 91% in the experiment on CAKI-1 renal; 101% in the experiment on A498 renal; 64.7% in the experiment with CCRF-CEM leukemia; 48.5% in the experiment on MOLT-4 leukemia; 11.4% in the experiment with SR leukemia; 55.5% in the experiment with RPMI-8226 leukemia. Also, the growth with OVCAR-5 ovarian is 120%; in the experiment with OVCAR-4 ovarian it was 106%; in the experiment on SK-OV-3 ovarian, 96.2%; in the experiment on IGROV1 ovarian, 33%; in the experiment with OVCAR-3 ovarian, 90.7%; with HS 578T breast it was 100%. Also, in the experiment on NCI/ADR-RES ovarian, the growth was 106%.

`O=C(O)CCC(=O)Nc1nnc(-c2ccccc2)s1`: the growth in the experiment with SK-MEL-2 melanoma is 106%; in the experiment on EKVX NSCLC, 95.3%; in the experiment with SN12C renal, 104%; in the experiment with UO-31 renal it was 106%; in the experiment on TK-10 renal it was 111%; in the experiment on ACHN renal, 109%. Further, the growth is 97.8% in the experiment with CAKI-1 renal; 98.9% in the experiment with A498 renal; 106% with CCRF-CEM leukemia; 111% with MOLT-4 leukemia; 95.6% with SR leukemia; 99.4% in the experiment with RPMI-8226 leukemia. The growth is 107% in the experiment with OVCAR-5 ovarian; 109% with OVCAR-4 ovarian; 95.6% in the experiment on SK-OV-3 ovarian; 112% with IGROV1 ovarian; 101% in the experiment with OVCAR-3 ovarian; 111% in the experiment with HS 578T breast. The growth in the experiment with NCI/ADR-RES ovarian is 107%.

`COc1ccc(-c2cc(-c3ccc(Cl)cc3)c(C#N)c(=O)n2CCCCCC(=O)Nc2ccccc2N)cc1`: the growth in the experiment on SK-MEL-2 melanoma is 58.5%; with EKVX NSCLC, 51.5%; in the experiment with SN12C renal, 41.9%; in the experiment with UO-31 renal it was 43%; in the experiment on TK-10 renal, 78.3%; in the experiment on ACHN renal, 34.2%. Moreover, the growth was 7.69% (active) in the experiment on CAKI-1 renal; 39.1% in the experiment on A498 renal; 32.5% with CCRF-CEM leukemia; 35.2% in the experiment with MOLT-4 leukemia; -1.58% (active) in the experiment with SR leukemia; 29.8% in the experiment with OVCAR-8 ovarian. The growth was 52.2% with OVCAR-5 ovarian; 54.7% in the experiment with OVCAR-4 ovarian; 63.6% with SK-OV-3 ovarian; 37.6% with IGROV1 ovarian; 58.3% in the experiment with OVCAR-3 ovarian; 70% in the experiment on HS 578T breast. Moreover, in the experiment on NCI/ADR-RES ovarian, the growth was 33.3%.

In the case of `Oc1c(I)cc(I)cc1CNCCCN(Cc1ccccn1)Cc1ccccn1`, the growth with SK-MEL-2 melanoma was -30.9% (active); in the experiment on EKVX NSCLC, -85.6% (active); with SN12C renal, -50.1% (active); with UO-31 renal it was -100% (active); with TK-10 renal it was -78.5% (active); with ACHN renal, -100% (active). Further, the growth was -96.1% (active) in the experiment on CAKI-1 renal; -98.4% (active) with A498 renal; 3.65% (active) in the experiment on CCRF-CEM leukemia; -10.5% (active) in the experiment on MOLT-4 leukemia; 4.38% (active) in the experiment on SR leukemia; -11.2% (active) in the experiment on OVCAR-8 ovarian. Moreover, the growth in the experiment on OVCAR-5 ovarian is -44.9% (active); in the experiment with OVCAR-4 ovarian, -94.3% (active); with SK-OV-3 ovarian it was -73% (active); in the experiment on IGROV1 ovarian it was -79.5% (active); in the experiment on OVCAR-3 ovarian, -69.9% (active); in the experiment with HS 578T breast it was -21.7% (active). Also, the growth in the experiment with NCI/ADR-RES ovarian is -17.1% (active).

Take `COc1ccccc1/C=C1\Oc2cc(OCCN3CCC(Cc4ccccc4)CC3)ccc2C1=O`: the growth in the experiment on SK-MEL-2 melanoma was 116%; in the experiment on EKVX NSCLC it was 86%; in the experiment with SN12C renal it was 88.8%; in the experiment on UO-31 renal, 65.5%; in the experiment with TK-10 renal, 94.5%; with ACHN renal, 105%. The growth in the experiment on CAKI-1 renal is 82.5%; in the experiment on A498 renal, 47.7%; in the experiment on CCRF-CEM leukemia, 70.7%; with MOLT-4 leukemia it was 72.2%; with SR leukemia it was 5.96% (active); in the experiment with OVCAR-8 ovarian, 81.2%. Besides, the growth is 89.3% in the experiment on OVCAR-5 ovarian; 93.2% in the experiment with OVCAR-4 ovarian; 106% in the experiment with SK-OV-3 ovarian; 82.6% in the experiment with IGROV1 ovarian; 98% with OVCAR-3 ovarian; 82.8% in the experiment with HS 578T breast. Moreover, the growth in the experiment with NCI/ADR-RES ovarian is 89.2%.

Values taken from PubChem BioAssay (NCI).
